# Screens from PubChem BioAssay.
# Rab9 promoter act = activates the Rab9 promoter. Huh7 Rab9 promoter-luciferase reporter, luminescence, 24 h. Potency, µM (highest dose often 9.22 µM), inactives show at the highest dose activation, negative = inhibition, actives largely listed as activators. actives 2.8% (n = 320,000); further: % of control where 0% means no effect; nearly all actives have a fitted effect of over 60% in size
#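 Promoter activation is measured as luciferase luminescence in Huh7 cells stably transfected with a Rab9 promoter–luciferase construct, following 24 h compound exposure at 37 °C and 10 min reagent incubation at ambient temperature.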
# ELG1 DNA repair = blocks ELG1-dependent DNA repair in HEK293T cells; HEK293T ELG1-luciferase reporter, luminescence, 16 h; DNA damage induced by 5-fluorouridine; Potency, µM (top dose mostly 46.1 µM), for the others: top-dose activity change, negative = inhibition, hits mostly inhibitors; actives 2.3% (n = 330,000); AID 504467; further: on the % scale 0 is the no-effect control and ±100 the full control effect; nearly all actives have a fitted effect of over 55% in size
#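 Cells (2,000 per well) received 5-fluorouridine plus test compound or DMSO and were incubated 16 hr at 37 °C, 5% CO2. Luciferase activity was read by luminescence 30 min after ONE-Glo addition; signal suppression marked inhibition of damage-induced ELG1 function.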
# SMN2 splice enh = enhancers of SMN2 splice variant expression; AID 1458; Potency, µM (highest dose often 46.1 µM), for inactives: top-dose activity change, positive = activation, hits mostly activators; HEK293 SMN2-luciferase splicing reporter, luminescence, 30-36 h; actives 2.8% (n = 210,000); further: % of control where 0% means no effect; nearly all actives have a fitted effect of over 55% in size
#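 HEK293 cells carry an SMN2 […]–luciferase reporter in which exon 7 inclusion puts luciferase in frame. Cells were plated 10-12 h before compound addition, then incubated 30-36 h at 37C. ONE-Glo luminescence was read; sodium butyrate at 4.5 mM final served as control.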
# NPC1 prom act = activators of NPC1 promoter. Huh7 NPC1 promoter luciferase reporter, 24 h. Potency, µM (highest dose often 9.22 µM), without a hit: at the highest dose activation, actives largely listed as activators. actives 2.4% (n = 320,000). AID 485313; further: % of control where 0% means no effect; nearly all actives have a fitted effect of over 60% in size
#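 NPC1 promoter–luciferase Huh7 cells; 24 h compound; luminescence.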
# ELG1 genotoxic = inducers of genotoxicity in HEK293T ELG1-luciferase cells; HEK293T ELG1-luciferase reporter, luminescence, 16 h; Potency, µM (titrated, usually from 46 µM), inactives show at the highest dose activity change, positive = activation, hits mostly activators; actives 1.3% (n = 330,000); further: % of control where 0% means no effect; nearly all actives have a fitted effect of over 60% in size
#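 Quantitative HTS format in 1536-well plates. HEK293T ELG1-luciferase reporter cells receive test compound and are incubated 16 hr at 37 °C, 5% CO2; ONE-Glo added, 30 min room temperature, then luminescence read.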
# FLuc counter = inhibits or activates purified firefly luciferase, miR-21 counter-screen; actives 6.9% (n = 360,000); P08659; purified FLuc, Km substrates, luminescence inhibition; Potency, µM (highest dose often 57.5 µM), for inactives: at the highest dose activity change, negative = inhibition, actives largely listed as inhibitors;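 further: plate controls were vehicle for no effect and reference inhibitor for full effect; nearly all actives have a fitted effect of over 55% in size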
# Target sequence (P08659 whole entry, looked up): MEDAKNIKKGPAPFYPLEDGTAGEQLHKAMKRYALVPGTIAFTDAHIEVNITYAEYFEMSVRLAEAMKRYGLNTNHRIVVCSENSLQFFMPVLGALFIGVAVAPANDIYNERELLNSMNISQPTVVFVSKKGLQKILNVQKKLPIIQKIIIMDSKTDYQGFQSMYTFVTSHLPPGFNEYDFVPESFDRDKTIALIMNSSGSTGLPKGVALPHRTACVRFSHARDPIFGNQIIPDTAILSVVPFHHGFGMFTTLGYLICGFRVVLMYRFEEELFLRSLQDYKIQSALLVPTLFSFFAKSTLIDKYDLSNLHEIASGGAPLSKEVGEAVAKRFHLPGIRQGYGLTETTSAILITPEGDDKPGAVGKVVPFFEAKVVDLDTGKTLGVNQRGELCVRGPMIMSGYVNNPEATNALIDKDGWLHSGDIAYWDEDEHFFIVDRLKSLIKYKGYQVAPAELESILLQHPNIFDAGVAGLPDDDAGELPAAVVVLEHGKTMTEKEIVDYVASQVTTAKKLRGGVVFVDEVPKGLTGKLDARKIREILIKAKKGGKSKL
#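 Purified P. pyralis luciferase, 10 nM final, with Km-level 10 uM D-luciferin and 10 uM ATP in 50 mM Tris acetate pH 7.5, 10 mM Mg acetate, 0.01% Tween-20, 0.05% BSA; 6-point qHTS titration about 60 µM downward; luminescence read.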
# * marks the source's active call; other numbers are inactive results; ? = inconclusive; · = no result shown. Rows were chosen to be rich in hits. Some 9.2% of all compounds tested hit in one or more screens of this group. The call rests on the fitted dose curve; in most records, active means well fitted curve in the direction sought with a large enough effect; inconclusive means small, poorly fitted or top-dose-only effect, or another doubt; inactive means no such curve, though single readings can be large; an effect the other way counts as inactive or inconclusive. Potency means the concentration at half of the fitted maximal effect.
SMILES,Rab9 promoter act,ELG1 DNA repair,SMN2 splice enh,NPC1 prom act,ELG1 genotoxic,FLuc counter
Cc1cc(C)c(S(=O)(=O)c2ccccc2)c(N2CCOCC2)n1,-4.5%,17.4%,-10.4%,-4.2%,4.3%,3.0%
O=C1c2ccccc2S(=O)(=O)N1CC1CC(c2ccc(Cl)cc2)=NO1 (stereo unspecified),2.24µM*,?,15.8µM*,3.55µM*,16.4µM*,2.39µM*
COc1cc(C2C(C(=O)Nc3ccccc3C)=C(C)Nc3nc(SCc4cc(C)ccc4C)nn32)ccc1O (stereo unspecified),·,·,·,·,·,-2.2%
CCCn1c(CN(C)Cc2ccccc2)nc2c1c(=O)n(C)c(=O)n2C,-13.8%,11.6µM*,-87.2%,-9.3%,-7.8%,-1.9%
CCN(CC)CCNC(=O)c1cccc(NC(=O)C(=O)c2cc(Br)ccc2NC(C)=O)c1,3.1%,-0.1%,-10.2%,-5.5%,2.8%,0.5%
Cn1c(C(=O)N2CCN(Cc3ccc4c(c3)OCO4)CC2)cc2sccc21,-3.4%,?,-24.1%,-0.5%,-3.5%,-1.4%
CC1CCN(CCc2nc3cc(NC(=O)Nc4ccccc4)ccc3n2C)CC1,?,?,22.6%,?,?,16.9µM*
Cc1cc(C)c(C(=O)Cn2nc(C(=O)O)c3ccccc3c2=O)cc1C,10.9%,?,·,-5.8%,0.4%,6.01µM*
CC(C)NC(=O)CCCOc1ccc(Cl)cc1Cl,24.0%,?,-2.4%,15.3%,?,?
Cc1ccc2sc(NC(=O)c3cccc(N4C(=O)CCC4=O)c3)nc2c1C,10.6%,?,·,16.9%,2.2%,1.9µM*
O=C(OCc1nnc(-c2ccc(Cl)cc2)o1)C12CC3CC(CC(O)(C3)C1)C2,2.24µM*,?,11.7%,2.82µM*,?,5.36µM*
COC(=O)c1sc(NC(=O)c2ccco2)nc1C,21.9%,?,8.0%,14.3%,16.2%,?
COc1ccc(CC2(CO)CCN(Cc3cccnc3)CC2)cc1,?,-1.1%,·,-1.2%,5.5%,15.1µM*
CCc1cc(C(=O)OC)c(NC(=O)CN2CCN(C(=O)c3ccco3)CC2)s1,7.2%,10.3µM*,·,-1.8%,-19.1%,0.7%
CC1=C(C(=O)Nc2ccc(C(=O)NCCC(C)C)cc2)SCCO1,1.0%,0.9%,·,-3.5%,1.6%,-2.7%
COc1ccccc1Nc1nc(C2(C)CCC(=O)O2)cs1 (stereo unspecified),22.1%,?,13.7%,16.5%,8.2%,15.1µM*
Cc1ccccc1OCC(=O)OCC(=O)c1ccc(OCc2ccccc2)cc1,?,?,14.1µM*,?,?,-12.0%
COc1ccc(/C=N/NC(=O)CCSc2nc3ccccc3s2)cc1OC,-5.7%,?,18.2%,-2.3%,-0.9%,21.3µM*
COc1ccc(NC(=O)c2cc(-c3ccc(OC)c(OC)c3)nc3ccccc23)c(OC)c1,18.1%,?,·,13.8%,-0.1%,7.57µM*
COC(=O)Cn1c(=NC(=O)c2ccc3c(c2)OCCO3)sc2ccccc21,·,·,·,·,·,8.49µM*
CCOC(=O)C1(Cc2cccc(OC)c2)CCN(Cc2ccccc2)CC1,-1.0%,?,·,0.3%,-12.3%,1.7%
O=C(NC1CC1)c1ccc(F)cc1Cl,0.1%,?,0.0%,8.8%,0.7%,2.6%
CN(C(=O)c1cccs1)c1ccc(OCC(=O)Nc2ccc(C(=O)O)cc2)cc1,-0.4%,16.9%,·,-3.4%,1.2%,16.9µM*
COc1cc2c(cc1NC(=O)/C=C/c1cc(OC)c(OC)c(OC)c1)oc1ccccc12,-1.7%,5.8µM*,-16.1%,-3.0%,-6.5%,5.1%
O=C(NN=Cc1cccc([N+](=O)[O-])c1)c1cc(-c2cccnc2)nc2ccccc12,·,23.1µM*,·,·,0.1%,·
SMILES,Rab9 promoter act,ELG1 DNA repair,SMN2 splice enh,NPC1 prom act,ELG1 genotoxic,FLuc counter
COc1ccc(CCNC(=O)c2c(O)nc3c(C)cccn3c2=O)cc1OC,·,·,4.4%,·,·,2.9%
COc1cc(NC(=O)c2nc3ccccc3n(C)c2=O)cc(OC)c1OC,·,·,-1.6%,·,·,-19.8%
CSCCC(NC(=O)c1ccc(Cl)cc1Cl)C(=O)NCc1ccncc1 (stereo unspecified),0.0%,?,·,-1.4%,0.6%,0.6%
COc1ccc(-n2cnnc2SCC(=O)Nc2cc(C(C)(C)C)nn2-c2ccccc2)cc1,-3.1%,20.6µM*,-16.6%,0.9%,-19.4%,3.4%
CC(C)(C)NC(=O)CCCSc1nc2ccccc2s1,1.78µM*,?,?,?,?,15.1µM*
CS(=O)(=O)N1N=C(c2ccccc2)CC1c1cccs1 (stereo unspecified),3.3%,23.6%,-3.3%,15.6%,1.6%,-3.2%
O=C(CCN1C(=O)S/C(=C\c2ccc(F)cc2)C1=O)Nc1ccc(C(=O)O)c(O)c1,12.6%,?,·,?,7.5%,2.13µM*
CCOc1cc(/C=N/Nc2nc3ccccc3[nH]2)cc(Br)c1OCC(=O)N(C)C,-0.4%,23.1µM*,-82.2%,-0.4%,-15.1%,23.9µM*
COc1cccc(C(=O)Nc2ccccc2C(=O)N2CCCC2)c1,-1.1%,8.8%,-42.5%,2.1%,-4.9%,0.9%
COc1ccc(-c2nc3cc(NC(=O)Cc4ccc(Cl)cc4)ccc3o2)cc1OC,·,·,-8.6%,·,·,-5.5%
O=C(CCN1C(=O)S/C(=C/c2ccccc2)C1=O)Nc1ccc(C(=O)O)c(O)c1,24.2%,0.0%,·,22.5%,7.9%,2.39µM*
Cc1cc(C(=O)COC(=O)c2ccc(Cl)c(S(N)(=O)=O)c2)c(C)n1C1CC1,1.78µM*,?,·,3.98µM*,15.3%,4.78µM*
Cn1c(SCC(=O)c2ccccc2)nnc1-c1ccccn1,3.55µM*,?,·,?,?,16.9µM*
CCOCCCN(Cc1ccco1)C(=O)c1cc2c(=O)[nH]c3ccc(C)cc3c2s1,-0.5%,16.4µM*,-4.1%,-5.4%,-22.0%,-11.4%
CCc1ccc(-c2cc(C(=O)Nc3c(C)n(C)n(-c4ccccc4)c3=O)c3ccccc3n2)s1,5.0%,?,-10.4%,0.9%,-7.7%,12µM*
CCC(CC)C(=O)Nc1c(C(=O)N2CCN(c3ccccc3F)CC2)oc2ccccc12,·,·,·,·,·,-15.1%
CN(C(=O)c1cccs1)c1ccc(OCC(=O)N2CCC(C(N)=O)CC2)cc1,-1.0%,14.6µM*,-40.9%,-12.1%,-8.6%,-7.2%
Cc1ccc(C=Nc2ccc(N(C)C)cc2)o1,8.0%,?,-7.3%,6.7%,20.6µM*,0.269µM*
N#Cc1c(-n2ncnc2-c2cccc(Br)c2)sc2c1CCCCC2,·,·,-2.9%,·,·,3.38µM*
COc1cccc(/C=N/NC(=O)CNC(=O)c2ccncc2)c1O,-6.3%,-15.3%,·,-2.7%,?,-9.9%
